Nrf2 block = Nrf2 qHTS screen for inhibitors; actives 2.1% (n = 360,000); A549 ARE-Fluc reporter, luciferase luminescence, 18-24 h; AID 504444, 2011; Potency, µM (series often up to 46 µM), without a hit: top-dose activity change, negative = inhibition, most hits filed as inhibitors; further: potency means the concentration at half of the fitted maximal effect; on the % scale 0 is the no-effect control and ±100 the full control effect; nearly all actives have a fitted effect of over 60% in size
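Cells were seeded and rested 2 h, then exposed to compounds for 18-24 h. CellTiter-Fluor was read first as a viability measure. BugLite was added 15 min before the final luminescent read of ARE-luciferase activity in A549 cells.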
A-T KAP1 phos = qHTS Assay for Identifying a Potential Treatment of Ataxia-Telangiectasia. F2112 A-T fibroblasts, KAP-1 phosphorylation AlphaLISA; neocarzinostatin DNA damage 30 min before lysis. Potency, µM (highest dose often 57.5 µM), for the others: at the top dose activation, hits mostly activators. actives 0.19% (n = 320,000); further: potency means the concentration at half of the fitted maximal effect; % of control where 0% means no effect; nearly all actives have a fitted effect of over 45% in size
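ATM-like activity read as KAP-1 phosphorylation via AlphaLISA donor/acceptor antibody pairs after lysis and 6 hr at 25C. Cells were ATM-null patient fibroblasts (F2112, hTERT), dosed 60 min, then exposed to the DSB inducer NCS for 30 min.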
Nrf2 ARE act = qHTS of Nrf2 Activators | AID 624171, 2012 | AREc32 ARE-luciferase reporter (MCF7-derived line), luminescence, 24 h | Potency, µM (highest dose often 46.1 µM), for the others: at the top dose activation, usual class: activators | actives 0.31% (n = 410,000); further: potency means the concentration at half of the fitted maximal effect; % of control where 0% means no effect; nearly all actives have a fitted effect of over 65% in size
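Luminescent ARE reporter assay in AREc32_Fluc cells: overnight plating at 37 deg C, 24 hr compound incubation, Steady-Glo added, 30 min RT before reading.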
A549 tox = Nrf2 qHTS screen for inhibitors: counterscreen for cytotoxicity; A549 ARE-Fluc cells, CellTiter-Fluor viability, 18-24 h; Potency, µM (top dose mostly 46 µM), for the others: at the top dose activity change, negative = cytotoxicity, actives largely listed as inhibitors; actives 0.16% (n = 390,000); AID 504648, 2011; further: potency means the concentration at half of the fitted maximal effect; on the % scale 0 is the no-effect control and ±100 the full control effect
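A549 ARE_Fluc cells in 5% FBS OPTI-MEM were exposed to compounds in concentration-response for 18-24 h at 37 deg C. Viability was read by CellTiter-Fluor fluorescence (Ex 405/Em 525) after 30 min, before the luciferase read.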
CCT modulator = High-Throughput Screening for Modulators of Cytosolic Chaperonin Activity; purified chaperonin ATPase assay, HTRF ADP detection, 30 min; activity change, % (no concentration beside the values), hits read low; actives 0.3% (n = 360,000); in the data active means activity change below about -30%; further: on the % scale 0 is the no-effect control and ±100 the full control effect
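Enzyme 40 or 20 nM (batch-dependent) in Tris pH 7.4/KCl/MgCl2/DTT; cpd 76 uM single point; ATP 10 uM; 30 min 37 °C; Transcreener ADP HTRF detection, 30 min RT; ratio 665/615.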
TCR act = Activators of T cell receptors: qHTS campaign; AID 504894, 2011; 330,000 tested, under 10 active; primary human leukocytes, anti-CD3, IL-2 HTRF, 48 h; Potency, µM (top dose mostly 9.22 µM), for inactives: at the top dose activation of IL-2 secretion, most hits filed as activators; further: % of control where 0% means no effect
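Primary human leukocytes were stimulated with a-CD3 beads plus compounds for 48 hr without co-stimulation; secreted IL-2 was quantified by HTRF using a-IL-2-K (europium cryptate) and a-IL-2-d2, excited at 320nm with acceptor emission read at 665nm.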
* = called active by the depositor; ! = not active in a repeat; [ ] = remark or other dose. Rows were chosen to be rich in hits. Some 2.6% of all compounds tested hit in one or more screens of this group. Unless noted, the call rests on the fitted dose curve; in most records, active means well fitted curve in the direction sought with a large enough effect; inconclusive means small, poorly fitted or top-dose-only effect, or another doubt; inactive means no such curve, though single readings can be large; an effect the other way counts as inactive or inconclusive.

Results for O=C(NCC1CCCO1)c1ccccc1 (stereo not given) ?
Nrf2 block: -8.0%; Nrf2 ARE act: -0.8%; A549 tox: -7.0%; CCT modulator: -0.9; TCR act: 8.5%

Results for COc1cccc(C2C(C(=O)Nc3ccccc3)=C(C)Nc3nnnn32)c1OC (stereo not given) ?
Nrf2 ARE act: 5.2%; A549 tox: -3.3%

What do the screens show for `COc1ccc(NC(=O)Cn2nnc(C(=O)NCc3cccs3)c2N)c(OC)c1`?
Nrf2 block: 18.4µM*; A-T KAP1 phos: 3.1%; Nrf2 ARE act: 0.2%; A549 tox: inconclusive; CCT modulator: -6.5; TCR act: -5.3%

How did Cc1[nH]n2cnnc2c(=O)c1Br do in these assays?
Nrf2 block: 0.4%; A-T KAP1 phos: -59.1%; Nrf2 ARE act: -1.3%; A549 tox: -5.5%; CCT modulator: -3.5; TCR act: -5.6%

How did CCCNC(=O)C(=O)NCC(c1ccc2c(c1)OCO2)N1CCOCC1 (stereo not given) do in these assays?
Nrf2 ARE act: 0.3%; A549 tox: 1.0%

What do the screens show for `CCCN(CCC)CCNC(=O)c1cc2c(-c3ccc(Cl)cc3)nn(C)c2s1`?
Nrf2 block: 23.1µM*!; A-T KAP1 phos: 2.9%; Nrf2 ARE act: 4.4%; A549 tox: 23.1µM*; CCT modulator: -0.9; TCR act: 6.9%

What do the screens show for `Cc1cc2nc(SCCOC(=O)Nc3ccccc3)nc(C)c2cc1C`?
Nrf2 block: 20.6µM*; A-T KAP1 phos: 1.2%; Nrf2 ARE act: -0.2%; A549 tox: -11.5%; CCT modulator: -1.2; TCR act: 5.5%[46.1 µM]

What do the screens show for `CCN(CC)c1ccc2nc3c4ccccc4c(=O)cc-3oc2c1`?
Nrf2 block: inconclusive; A-T KAP1 phos: -3.1%; Nrf2 ARE act: 0.5%; A549 tox: -11.2%; CCT modulator: -48.4*; TCR act: 2.3%

Results for CCOCCCNC(=S)N1CCN(c2nc(-c3ccc(F)cc3)cs2)CC1 ?
Nrf2 block: 16.4µM*; A-T KAP1 phos: 3.1%; Nrf2 ARE act: 2.6%; A549 tox: -16.8%; CCT modulator: -4.2; TCR act: -8.3%

How did CC(=O)c1cccc(NC(=O)CSc2nc3ccccc3nc2Cc2ccc(F)cc2)c1 do in these assays?
Nrf2 ARE act: 0.5%; A549 tox: -1.0%

How did Cc1ccc(OCCCn2c(-c3ccc(Cl)cc3)nc3ccccc3c2=O)cc1C do in these assays?
Nrf2 block: 5.8%; Nrf2 ARE act: -0.8%; A549 tox: 4.3%

How did CCOC(=O)c1ccccc1NC(=O)N(Cc1ccco1)C1CCN(C(C)=O)CC1 do in these assays?
Nrf2 block: inconclusive; Nrf2 ARE act: 0.8%; A549 tox: 5.0%

How did CCN(CC)CCNc1nc(-n2nc(C)cc2C)nc2sc3c(c12)CC(C)(C)OC3 do in these assays?
Nrf2 block: 1.8%; A-T KAP1 phos: 35.5µM*; Nrf2 ARE act: 0.4%; A549 tox: inconclusive; CCT modulator: -2.9; TCR act: 3.7%

How did COc1cc(/C=C2\SC(=S)N(NC(=O)c3ccccc3O)C2=O)ccc1O do in these assays?
Nrf2 block: 14.5%; A-T KAP1 phos: -66.7%; Nrf2 ARE act: 4.6%; A549 tox: inconclusive; CCT modulator: 0.8; TCR act: -0.4%

How did COc1ccc(CCc2nnc(CCC(=O)N(C)Cc3ccnc4ccccc34)o2)cc1 do in these assays?
Nrf2 block: 20.6µM*; A-T KAP1 phos: 10.0%; Nrf2 ARE act: 4.3%; A549 tox: inconclusive; CCT modulator: -2.8; TCR act: -3.3%

How did CCc1ccc(S(=O)(=O)/N=C2\C=C(Nc3cccc(C(=O)O)c3)C(=O)c3ccccc32)cc1 do in these assays?
Nrf2 block: 20.6µM*; A-T KAP1 phos: -13.0%; Nrf2 ARE act: -2.6%; A549 tox: inconclusive; CCT modulator: 2.7; TCR act: -1.1%

What do the screens show for `COc1ccc(C(C(=O)NC2CCCCC2)N(Cc2cccs2)C(=O)Cc2c[nH]c3ccccc23)cc1OC` (stereo not given)?
Nrf2 block: 23.1µM*; A-T KAP1 phos: 0.5%; Nrf2 ARE act: 2.3%; A549 tox: inconclusive; CCT modulator: -2.7; TCR act: 1.5%

What do the screens show for `O=C(Nc1ccncc1)c1cncc(Br)c1`?
Nrf2 block: -22.3%; A-T KAP1 phos: 8.4%; Nrf2 ARE act: -0.7%; A549 tox: -3.6%; CCT modulator: 0.7; TCR act: -4.5%

How did O=C(CC1C[C@H](C(=O)N2CCOCC2)[C@@]2(CCC3CCCC3)c3[nH]c4ccccc4c3CCN2C1=O)NCC12CC3CC(CC(C3)C1)C2 (stereo not given in full) do in these assays?
Nrf2 block: 23.1µM*; A-T KAP1 phos: 43.6%; Nrf2 ARE act: -0.3%; A549 tox: inconclusive; CCT modulator: 0.9; TCR act: 2.9%

What do the screens show for `O=C(Nc1cccc2nsnc12)c1cccs1`?
Nrf2 block: inconclusive; A-T KAP1 phos: 2.0%; Nrf2 ARE act: 7.94µM*; A549 tox: -10.9%; CCT modulator: -0.4; TCR act: 2.0%

What do the screens show for `O=C(CC1NCCNC1=O)Nc1ccccc1F` (stereo not given)?
Nrf2 block: 6.8%; Nrf2 ARE act: -1.1%; A549 tox: 3.3%

Results for COc1cccc(N2C(=O)c3ccccc3C2=O)c1 ?
Nrf2 block: 6.3%; A549 tox: 8.2%

What do the screens show for `C[C@@H]1CN([C@@H](C)CO)C(=O)CCCn2cc(nn2)CO[C@H]1CN(C)S(=O)(=O)c1ccccc1C#N`?
Nrf2 ARE act: -0.5%; CCT modulator: -52.8*

What do the screens show for `Cc1cc(NCc2ccccn2)n2nc(C)c(-c3ccc(Cl)cc3)c2n1`?
Nrf2 block: 16.4µM*; A-T KAP1 phos: 12.0%; Nrf2 ARE act: -0.2%; A549 tox: -29.0%; CCT modulator: 2.3; TCR act: -5.3%

What do the screens show for `CCCNC(=O)c1ccc(N2CCC3(CC2)CC(c2cccc(Br)c2)=NO3)c(NC(=O)c2ccc(Br)cc2)c1`?
Nrf2 block: 3.6%; A-T KAP1 phos: 10.3%; Nrf2 ARE act: 0.5%; A549 tox: -3.5%; CCT modulator: -22.3; TCR act: 1.1%

What do the screens show for `O=C(Nc1ccccn1)Nc1ccccc1[N+](=O)[O-]`?
Nrf2 block: 20.9%; A-T KAP1 phos: 2.9%; Nrf2 ARE act: 3.98µM*; A549 tox: -0.3%; CCT modulator: 1.1; TCR act: 4.0%

Results for CCCCNC(=O)CSc1nc2n[nH]c(C)c2c(=N)n1-c1cccc(C)c1 ?
Nrf2 ARE act: 5.9%; A549 tox: -12.3%

Bioassay records as filed in PubChem BioAssay.
